Test results reported in the OligoGym collection.
Note: reference of the scale not given here.

What follows are sequences tested against PDIA5 (assay: pooled miR-30 sensor sort-seq; sequence = guide strand). Conditions: shRNA.
TCAACCTTTTTGTCCTTCGGGC was tested, and the sensor-assay potency score (higher = more potent) was -0.306. For TTCAACGTAGGAAACTCTGAGA, the sensor-assay potency score (higher = more potent) was -0.249. Work on TACTTTTCTGCGAACTTCCCAT yielded a sensor-assay potency score (higher = more potent) of -0.283. TCATACTGGAACAAGAACCGTC was tested, and the sensor-assay potency score (higher = more potent) was 0.647.

These sequences were tested against PDLIM4 in the same assay as above. Conditions: shRNA.
TCGGAGCCCAGGTCGACTCTGC showed a sensor-assay potency score (higher = more potent) of -1.11. Sequence TGAGCTCTGTGCTCTCACCATT has a sensor-assay potency score (higher = more potent) of -1.16. Sequence TTGGTCTGCCATCTTCTGGCCC has a sensor-assay potency score (higher = more potent) of -0.715. Work on TTGTGAGGGACTGGAAAGCGAG yielded a sensor-assay potency score (higher = more potent) of -1.61. In the case of TCAGGATCGATGTGGATCCTGT, the sensor-assay potency score (higher = more potent) is reported as -1.13. AAAGAAGTAACCACGCTGCTTG showed a sensor-assay potency score (higher = more potent) of 0.146. With TAGAGCTTGTCCCGTGCCTTGA the sensor-assay potency score (higher = more potent) was -0.615. With TGCACATGAAGCACTCGGGATG the sensor-assay potency score (higher = more potent) was -1.65. TCACTGCACATGAAGCACTCGG showed a sensor-assay potency score (higher = more potent) of -0.799. Work on TTGTCCATATGGAGATCCCAGG yielded a sensor-assay potency score (higher = more potent) of -1.39. AGACAGTGTGAGGTGATCGTGG was tested, and the sensor-assay potency score (higher = more potent) was -1.1. TACACCGCCACCACGTCGTAGC gave a sensor-assay potency score (higher = more potent) of -0.286.

What follows are sequences tested against PDP1 in the same assay as above. Conditions: shRNA.
With TTTAAGGATGCTATTGACTTGT the sensor-assay potency score (higher = more potent) was 0.228. TACAACATGAGAATTGAACTGA showed a sensor-assay potency score (higher = more potent) of 1.04. TTGTCATTCAACTGGTCTGGGC showed a sensor-assay potency score (higher = more potent) of -1.11. For TAGAACTGACATTTTTGCCGTC, the sensor-assay potency score (higher = more potent) was 0.378. For TATTATAGTAGTATCTTTTTAA, the sensor-assay potency score (higher = more potent) was -1.01. With TGCATTTTCAATCTCTAGCAAA the sensor-assay potency score (higher = more potent) was -1.4. TTTTGAAGGTCAATGCTCCATT gave a sensor-assay potency score (higher = more potent) of -0.4. TGAAACTGTATTCATTAGCTTT showed a sensor-assay potency score (higher = more potent) of -0.926. TTAGGAGGAATAAACTTGGTAT gave a sensor-assay potency score (higher = more potent) of -0.0779. In the case of TATTCATTGTCATTCAACTGGT, the sensor-assay potency score (higher = more potent) is reported as -0.478. Work on ATGATTGTAATGTCATCTCTGT yielded a sensor-assay potency score (higher = more potent) of 0.0872. Sequence TTGAACTGAACTACAATGATTG has a sensor-assay potency score (higher = more potent) of -0.787.

These sequences were tested against PDZD4 in the same assay as above. Conditions: shRNA.
TTTGGCTGCAATGCTGTTGGGA was tested, and the sensor-assay potency score (higher = more potent) was -0.7. TCACTTTGTACTGCTCCTCCGG was tested, and the sensor-assay potency score (higher = more potent) was -0.937. With TTGCAGGCCAAACTTGCGCAGG the sensor-assay potency score (higher = more potent) was -1.4. For TACACCGTTAATCTGGATGATG, the sensor-assay potency score (higher = more potent) was -1.18. TTGATCTCCAGGAGCTCACGGT showed a sensor-assay potency score (higher = more potent) of -0.853. With TTTCAGTTTACGAGCACGCAGC the sensor-assay potency score (higher = more potent) was -0.95. TCGTCGTCGGTCGTCATACCGC was tested, and the sensor-assay potency score (higher = more potent) was -1.57. TTTTATACAGCTCCACCTCCTC was tested, and the sensor-assay potency score (higher = more potent) was -1.13. For TGTCCTTGTCCGACTTCTCGGG, the sensor-assay potency score (higher = more potent) was -0.294. Sequence TCGTCGGTCGTCATACCGCTGC has a sensor-assay potency score (higher = more potent) of -0.818. For TCATCCAGGAAGTCATCCCGGT, the sensor-assay potency score (higher = more potent) was -0.501. TTCACTTTCCACTCCATGCGCG was tested, and the sensor-assay potency score (higher = more potent) was -0.515.
